# From PubChem
# Shiga inhibitor: A qHTS for Small Molecule Inhibitors of Shiga Toxin. Vero cells, Shiga toxin protein synthesis inhibition reporter. inhibition, % at 38.7 µM. 290,000 tested, 9.2% active. AID 2315, 2010; in the data active means inhibition mostly above about 28%, no sharp cut-off; inactive means mostly below about 43%; further: 0% is about no effect
# Pf growth 96h: Primary qHTS for delayed death inhibitors of the malarial parasite plastid, 96 hour incubation; AID 504834, 2011; Potency, µM (series often up to 28.7 µM), inactives show at the highest dose activity change, negative = inhibition, usual class: inhibitors; P. falciparum luciferase reporter growth, 96 h; 320,000 tested, 6.9% active; active means well fitted inhibition curve with a large enough effect; inconclusive means small, poorly fitted or top-dose-only effect, or another doubt; inactive means no such curve, though single readings can be large or run the other way; further: potency means the concentration at half of the fitted maximal effect; on the % scale 0 is the no-effect control and ±100 the full control effect
#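 P. falciparum expressing integrated firefly luciferase, in erythrocytes at 2% hematocrit, 0.05% parasitemia, incubated with compounds 96 h at 37 C, 5% CO2. Growth inhibition read as loss of luminescence; two-generation exposure targets delayed-death apicoplast inhibitors.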
# SARS PLpro yeast: qHTS of Yeast-based Assay for SARS-CoV PLP | S. cerevisiae expressing SARS-CoV PLpro, growth rescue | Potency, µM (top dose mostly 32.9 µM), inactives show at the top dose activity, positive = growth rescue, actives largely listed as activators | 330,000 tested, 0.19% active | AID 485353, 2010; further: potency means the concentration at half of the fitted maximal effect; 0% is about no effect; nearly all actives have a fitted effect of over 55% in size
# CHX counter: Cycloheximide Counterscreen for Small Molecule Inhibitors of Shiga Toxin. cell reporter, cycloheximide protein synthesis inhibition counterscreen. max response, %. 300,000 tested, 12% active. AID 2314, 2010; in the data active means max response mostly above about 13%, no sharp cut-off; inactive means mostly below about 14%; further: read at 38.3 µM for the half of the compounds with a filed dose; 0% is about no effect
# Pf growth 48h: Primary qHTS for delayed death inhibitors of the malarial parasite plastid, 48 hour incubation; 310,000 tested, 5.9% active; P. falciparum luciferase growth in erythrocytes, 48 h; Potency, µM (series often up to 28.7 µM), for the others: at the top dose activity change, negative = inhibition, hits mostly inhibitors; active means well fitted inhibition curve with a large enough effect; inconclusive means small, poorly fitted or top-dose-only effect, or another doubt; inactive means no such curve, though single readings can be large or run the other way; further: potency means the concentration at half of the fitted maximal effect; on the % scale 0 is the no-effect control and ±100 the full control effect
#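 Luciferase-expressing P. falciparum in infected erythrocytes (2% hematocrit, 0.1% parasitemia final) in RPMI 1640/0.5% Albumax were exposed to compound for 48 hours at 37 C, 5% CO2; growth read as luminescence.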
# NS1 function inh: qHTS Assay for Inhibitors of Influenza NS1 Protein Function; 270,000 tested, 0.4% active; AID 2326, 2010; Potency, µM (highest dose often 46.1 µM), inactives show at the top dose activity, positive = more growth; further: potency means the concentration at half of the fitted maximal effect; actives are rising curves; nearly all actives have a fitted effect of over 50% in size
#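 Read-out: OD600 growth recovery of NS1-expressing budding yeast. Cells grown overnight at 30C in -URA glucose medium, washed, resuspended and diluted 1:100 in 2% galactose assay medium, pH 6.0. Same strain lacking NS1 served as positive control.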
# * = called active by the depositor; u = inconclusive; x = not tested or not shown. Compounds with a hit are over-represented: about 21% of the library has one in this group of screens. Unless noted, the call rests on the fitted dose curve.
SMILES,Shiga inhibitor,Pf growth 96h,SARS PLpro yeast,CHX counter,Pf growth 48h,NS1 function inh
CC(C)N1CC(O)=C(c2nc3ccccc3[nH]2)C1=N,77*,18%,1%,52*,78%,-19%
COc1ccccc1N1CCN(C(=O)c2sc3nc(-c4ccccc4)cn3c2C)CC1,14,-5%,-4%,6,u,3%
O=C(/C=C/c1c(Cl)cccc1Cl)n1cccn1,14,-14%,-41%,9.8*,4%,-26%
O=Cc1cn(Cc2ccc(F)cc2)c2ccccc12,-9,-25%,-1%,-5,30%,1%
COc1ccc(CN(C)C2c3ccccc3-c3ccccc32)cc1,-2,12µM*,-9%,0,u,-7%
COc1cccc(CNC(=O)c2cccc(NC3=NC4CS(=O)(=O)CC4S3)c2)c1 (stereo not drawn),13,-10%,4%,3,31%,-7%
N#Cc1c(N)n[nH]c1CCCN,-7,x,-14%,-2,7%,6%
COc1ccc(NC(=O)c2ccc3c(c2)n(C)c(=O)n3C)cc1,-7,u,21%,2,16%,-13%
CCOC(=O)c1ccccc1NC(=O)Cc1ccc(S(=O)(=O)N2CCCC2)s1,x,x,-2%,x,x,x
CCOc1ccc2[nH]c(=O)c(CN(CCCN3CCOCC3)Cc3nnnn3Cc3ccc(OC)cc3)cc2c1,-17,-12%,1%,-3,u,-1%
CCn1c(SCC(=O)N/N=C/c2ccccc2OCC(=O)O)nnc1-c1ccc(C)cc1,-13,32%,0%,-1,22%,0%
COc1ccccc1NC(=O)c1ccc2snnc2c1,42*,-14%,-1%,16,7%,-6%
COc1cc(NC(=O)C/C(C)=N/NC(=O)C(OC)c2ccccc2)c(OC)cc1Cl (stereo not drawn),16,-25%,-1%,-4,0%,22%
CC12OC1C1(O)CCCC1=CC2=O (stereo not drawn),-3,u,2%,0,u,0%
COc1cc(/C=N/NC(=O)C(N)=O)ccc1OCC(=O)N1C(C)CCCC1C (stereo not drawn),-1,4%,1%,-5,-37%,x
CC(C)(C)CN1CCN(Cc2cccnc2)CC1CCO (stereo not drawn),x,10µM*,2%,-1,-13%,-6%
CC1(C)Cc2c(cnn2-c2ccccc2)C(NC(=O)CCCN2CCCCC2=O)C1 (stereo not drawn),-7,6.6µM*,21%,16,-8%,9%
O=C(Cn1nnc(-c2ccc(Cl)cc2)n1)NC1CC2CCC1C2 (stereo not drawn),-2,x,6%,-6,0%,-16%
Cc1nc(OCC(=O)c2ccc(Cl)cc2)c(C#N)c2c1COC(C)(C)C2,-7,12µM*,2%,-1,x,4%
COc1ccc(C(=O)Cn2nnc(-c3cccs3)n2)cc1,91*,x,-13%,63*,134%,-15%
Cc1ccc(N2C(=O)N(CC(=O)N3c4ccccc4CC3C)C(=O)C2C)cc1 (stereo not drawn),x,-6%,-1%,x,6%,x
COc1cc(NC(=O)c2ccccc2Cl)ccc1NC(=O)c1cccs1,105*,26%,0%,46*,142%,x
CC(Oc1ccc2c(c1)oc(=O)c1ccccc12)C(=O)NCCN1CCOCC1 (stereo not drawn),-4,-2%,-4%,-2,16%,-19%
O=c1oc2ccccc2cc1-c1csc(Cc2nc(-c3ccc(Cl)cc3)cs2)n1,-8,-5%,-9%,-1,18%,11%
CCC1(C)Nc2ccccc2C(=O)N1O (stereo not drawn),-17,52%,1%,-3,u,-2%
CCOc1ccc2[nH]c(=O)c(CN(Cc3nnnn3Cc3ccco3)C3CCCCC3)cc2c1,-17,22%,-2%,6,12µM*,u
Cc1cc(C)c(S(=O)(=O)N2CCCCC2)c(C)c1N(C)S(=O)(=O)c1ccc(Cl)cc1,-1,u,-3%,0,9.3µM*,9%
Cc1ccccc1NC(=O)NCCc1c[nH]c2ccccc12,13,-3%,-5%,10,20%,3%
